Our source for the growth values is PubChem BioAssay (NCI).

The panel holds about 83,000 compounds, 20% with a hit somewhere; the sample as a whole holds those more often.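 Interpretation: 100, growth as untreated; towards 0, rising growth inhibition; 0, no net growth; 0 to -100, cell death. Compounds scoring below 10 were considered active.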 A number with no mark means an inactive call. Calls of active or inactive are those of the source.

Assay in all cases: NCI-60 one-dose screen, 48 h (100 = growth as untreated, 0 = no growth, -100 = all killed)
Details in all cases: 10 µM unless noted

In test [1] the test system is NCI-H23 lung.
The test system of test [2] is NCI-H226 lung.
The subject of test [3] is NCI-H322M lung.
The test system of test [4] is HOP-62 NSCLC.
Test [5] concerns NCI-H460 lung.
The subject of test [6] is HOP-92 NSCLC.
Test [7] relates to NCI-H522 lung.
Test [8] has as its system A549/ATCC NSCLC.
The test system of test [9] is 786-0 renal.
Test [10] relates to COLO 205 colon.

As to `CCOC(=O)c1sc2nc(-c3cc(OC)c(OC)c(OC)c3)nc(N3CCOCC3)c2c1C`, the growth in test [1] was 27.6%; in test [2], 44.7%; in test [3] it was 48.2%; in test [4], 77.1%; in test [5], 17.5%; in test [6], -15% (active). Also, the growth in [7] was 12.1%; in test [8] it was 28.9%; in test [9], 51.8%; in test [10], 26.5%.

As for `COc1ccc(NCc2cn(-c3ccc(C(=O)O)cc3)nc2-c2ccc(C(=O)O)cc2)cc1C(F)(F)F`, the growth in test [1] is 99.8%; in test [2], 98.5%; in test [3], 89.1%; in [4], 96.6%; in test [5], 100%; in test [6], 66.6%. For the same compound, the growth in test [7] is 97.8%; in test [8], 99.8%; in test [9], 90.4%; in test [10], 111%.

As for `O=C(Nc1cccc2ccccc12)c1cc2ccccc2cc1O`, the growth in test [1] was 8.03% (active); in test [2], 12.5%; in test [3], -4.28% (active); in test [4], 12.5%; in [5], 7.16% (active); in [6] it was -22% (active). Further, the growth in test [7] was 9.44% (active); in test [8] it was 11.3%; in test [9], 22.2%; in test [10] it was 112%.

Consider `O=S(=O)(NCCCNc1nccc(-c2c(-c3cccc(F)c3)nc3occn23)n1)c1cccc2ccccc12`, for which the growth in [1] is 63.9%; in test [2] it was 36.3%; in test [3] it was 64.6%; in test [4], 74.4%; in test [5] it was 18.7%; in [6], 63.9%. Also, the growth in test [7] is 51.1%; in test [8] it was 33.5%; in [9], 46.5%; in test [10] it was -18.1% (active).

With `C=C(CC(=O)OC)C(C)=O`, the growth in test [1] was 105%; in [2], 104%; in test [3], 119%; in test [4], 98.7%; in test [5], 111%; in test [6] it was 112%. Moreover, the growth was 101% in test [7], 114% in test [8], 106% in [9] and 116% in test [10].

Turning to `C=C(C)[C@@H]1CC[C@]2(COCCC#N)CC[C@]3(C)[C@H](CC[C@@H]4[C@@](C)(CCCNCCC#N)[C@H](C(=C)C)CC[C@]43C)[C@@H]12`, the growth in [1] was 29% [100 µM]; in test [2] it was 42.6% [100 µM]; in [3], 72.2% [100 µM]; in test [4], 77.8% [100 µM]; in [5] it was 9.8% [100 µM] (active); in [6] it was -14.6% [100 µM] (active). The growth in test [7] was -6.77% [100 µM] (active); in test [8], 50.4% [100 µM]; in [9], 16.1% [100 µM]; in [10], 11.3% [100 µM].

For the compound `COc1cc2c(c(OC)c1OC)-c1cc(I)c(O)cc1[C@@H](NC(C)=O)CC2`, the growth in test [1] was 48.8%; in test [2] it was 5.87% (active); in test [3], 70.3%; in [4], 42%; in test [5], 3.02% (active); in test [6], 62.1%. The growth in [7] is -12.2% (active); in [8] it was 14.9%; in [9], 29.7%; in test [10], -64% (active).

As to `COc1ccc2nc3ccccc3c(NCCNCCO)c2c1`, the growth was -40.3% (active) in test [1]; -10.8% (active) in test [2]; -25% (active) in [3]; -6.96% (active) in test [4]; -41.3% (active) in test [5]; -10.7% (active) in [6]. Moreover, the growth in test [7] is -48.7% (active); in [8], -27% (active); in [9] it was 3.89% (active); in test [10] it was -75.3% (active).

Consider `O=C(OCc1ccc2c(Cl)cc(Cl)c(O)c2n1)N1CCNCC1`, for which the growth was 47.1% in [1]; 42.2% in test [2]; 47.1% in test [3]; 22.9% in test [4]; 15.4% in test [5]; 44.9% in test [6]. For the same compound, the growth was 42.4% in test [7], 17.3% in [8], 61.1% in test [9] and 54.3% in test [10].

Consider `c1nc(N2CCOCC2)c2[nH]ccc2n1`, for which the growth in test [1] was 116%; in [2] it was 114%; in [3] it was 104%; in [4], 114%; in test [5], 104%; in test [6] it was 69.8%. The growth is 102% in test [7], 99.9% in test [8], 101% in [9] and 113% in test [10].

`COC(=O)[C@H](CC(C)C)NC(=O)NC(=O)NC(=O)CI`: the growth in [1] is 73.5%; in test [2], 98.5%; in [3], 98.2%; in [4], 92.8%; in test [5], 85.9%; in test [6] it was -60.6% (active). The growth is -79.2% (active) in test [7], 98.2% in test [8], -73.5% (active) in test [9] and -31.4% (active) in test [10].

`COc1ccc(-c2cc(-c3ccccc3)nc(SCCCCCC(=O)NO)n2)cc1`: the growth in test [1] is 61.7%; in test [2], 80.3%; in test [3], 74.3%; in test [4] it was 51.5%; in test [5] it was 51.9%; in [6], 40.5%. Also, the growth in [7] is 10.1%; in [8], 59.3%; in [9] it was 88%; in test [10], 38.1%.

In the case of `Fc1cc2[nH]ncc2c2c3c(c(-c4cn[nH]c4)nc12)CCCC3`, the growth in test [1] was -14.5% (active); in test [2] it was 1.53% (active); in test [3], 2.77% (active); in test [4] it was -10.6% (active); in [5] it was 1.29% (active); in test [6], -7.43% (active). Besides, the growth in [7] is -9.92% (active); in [8], 1.75% (active); in [9], 12.1%; in [10], -43.8% (active).

`O=C(Nc1ccc(C(=O)/C=C/c2ccc(N3CCOCC3)cc2)cc1)Nc1ccc([N+](=O)[O-])cc1`: the growth in [1] was 83.4%; in [2] it was 45%; in [3] it was 63.1%; in test [4], 105%; in test [5] it was 67.9%; in [6], 120%. The growth in [7] was 84.1%; in [8], 81.3%; in [9], 111%; in test [10] it was 109%.

Take `O=C(O)c1cc([N+](=O)[O-])ccc1Br`: the growth in test [1] is 105%; in test [2], 97.8%; in test [3], 94.1%; in test [4] it was 109%; in [5], 105%; in test [6] it was 91.4%. Besides, the growth in [7] is 97.3%; in test [8] it was 101%; in test [9], 102%; in test [10], 115%.

For `CCCOc1ccc(-c2nc(-c3ccc(N)cc3)cs2)cc1`, the growth in test [1] is 96.8%; in [2], 111%; in [3], 103%; in [4] it was 107%; in [5], 98%; in [6], 94.4%. The growth in test [7] was 89.3%; in test [8], 93.5%; in test [9], 87.1%; in test [10], 143%.

As for `COCCCNc1nc(NC(=O)c2cc(OC)cc(OC)c2)cc(-c2cccnc2)n1`, the growth in test [1] is 98.6%; in test [2] it was 96.5%; in test [3], 92.8%; in test [4], 91.3%; in [5], 95.2%; in test [6], 52.6%. Also, the growth was 76.5% in [7], 91.2% in test [8], 83.3% in [9] and 109% in test [10].

Consider `CC(=O)O.CC(=O)O.O.[Fe]`, for which the growth in test [1] was 106%; in [2], 101%; in [3] it was 111%; in [4] it was 103%; in test [5] it was 107%; in [6] it was 99.8%. The growth in [7] was 90%; in test [8] it was 99.1%; in [9], 112%; in test [10], 101%.

Turning to `Cc1cc(C)c(O)c(CNCCCNCc2cc(C)cc(C)c2O)c1`, the growth in test [1] was 81.7%; in test [2], 91.4%; in [3] it was 45.7%; in test [4], 74.9%; in test [5], 40.7%; in test [6], 40.5%. Besides, the growth in [7] is 42.4%; in test [8] it was 78.8%; in test [9], 80%; in [10] it was 9.05% (active).

Take `Cn1cc(-c2noc(C(=O)c3cn(C)c4ncc(Br)cc34)n2)c2ccccc21`: the growth is 97.7% in test [1]; 99.3% in [2]; 91% in test [3]; 102% in test [4]; 99.8% in test [5]; 37.6% in test [6]. The growth in test [7] was 91.6%; in test [8] it was 99.3%; in test [9], 91.3%; in test [10], 107%.

For the compound `CCCCCn1sc(=O)n(Cc2ccc(CNC(=O)OCc3ccc4cccc(O)c4n3)cc2)c1=O`, the growth was 25.1% in [1]; 21.9% in test [2]; 41.8% in [3]; -0.186% (active) in test [4]; 6.42% (active) in [5]; -52.5% (active) in [6]. For the same compound, the growth in [7] is -49.1% (active); in [8] it was 20.6%; in test [9] it was -71% (active); in test [10], -45.2% (active).

In the case of `CC1(C)C(=NO)C(C)(C)C1=NO`, the growth in [1] was 111%; in [2], 103%; in [3], 99.6%; in [4], 117%; in test [5] it was 105%; in test [6] it was 88.7%. Besides, the growth was 94.1% in test [7], 103% in [8], 110% in [9] and 116% in [10].

`O=C(Nc1ccc(Oc2ccc(F)cc2)c(Cl)c1)c1cccnn1`: the growth in test [1] is 62.3%; in test [2], 55%; in test [3] it was 87.6%; in test [4], 84.2%; in [5], 76.8%; in [6], 66.5%. Moreover, the growth in test [7] is 61.8%; in test [8] it was 65.5%; in test [9], 105%; in [10], 112%.

As for `O=[N+]([O-])c1cccc(/C=C/c2ccc3ccccc3n2)c1`, the growth in test [1] was 85.8%; in [2], 82.9%; in test [3], 74.3%; in test [4] it was 55.5%; in test [5] it was 77.1%; in test [6], 66.6%. The growth in test [7] is 47.5%; in test [8], 79.5%; in test [9] it was 70.4%; in test [10], 91.7%.

For `Cc1ccc(NC(=O)N[C@@H](Cc2cc(F)cc(F)c2)C(=O)N[C@@H]2C(=O)N3CCC[C@H]3C(=O)N3CCOC[C@H]3C(=O)N[C@@H](C)C(=O)N3C[C@H](C)C[C@H]3C(=O)O[C@H]2C)cc1`, the growth in test [1] is 33.5%; in test [2], 30.5%; in test [3], 62.2%; in test [4], 26.7%; in test [5], 26.4%; in test [6], 39.4%. Moreover, the growth is 37.7% in test [7], 27.3% in test [8], 34.1% in test [9] and 10% (active) in [10].

As to `COc1ccc(CC(C#N)c2ccc(Cl)cc2)cc1` (stereo not given), the growth in test [1] is 77.2%; in test [2], 87.5%; in test [3] it was 93.9%; in test [4] it was 74.3%; in [5], 83.7%; in test [6] it was 83.8%. In addition, the growth in [7] is 78.1%; in [8], 79.1%; in [9], 87%; in test [10], 94%.

With `COCc1nc2ccccc2[nH]1`, the growth in test [1] was 103%; in test [2] it was 100%; in test [3] it was 100%; in test [4], 105%; in [5], 106%; in [6] it was 100%. Besides, the growth was 96.3% in test [7], 100% in test [8], 99.4% in test [9] and 109% in test [10].
